Results reported in the supplement of paper PMC6555819.

Legend:
Experiment in all cases: PBM binding z-score (relative to random genomic background probes); higher = stronger binding; sequences stand for … in GC…GCGATTGACAGCGTAGAATGAAGG
[1] = system: FXR:RXRa (NR concentration 270 nM, RXRa partner concentration 90 nM)
In short: (§1)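 Binding buffer was PBS pH 7.4 with 2% milk, 0.02% Triton X-100, 1 mM DTT, 0.2 mg/mL BSA and 0.4 mg/ml salmon testes DNA. In it, ligand-free nuclear receptor dimers were incubated 1 h on custom Agilent 4×180K protein-binding microarrays carrying double-stranded probes. Antibodies against each partner (one per run) detected binding, and z-scores were calculated against random background probes after regression normalization of scanned fluorescence.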

[2] = system: LXRa:RXRa (NR concentration 270 nM, RXRa partner concentration 90 nM)
In short: as §1

[3] = system: LXRa homodimer (NR concentration 270 nM)
In short: as §1

[4] = system: LXRb:RXRa (NR concentration 270 nM, RXRa partner concentration 90 nM)
In short: as §1

[5] = system: LXRb homodimer (NR concentration 270 nM)
In short: as §1

[6] = system: PPARa:RXRa (NR concentration 270 nM, RXRa partner concentration 90 nM)
In short: as §1

[7] = system: PPARg:RXRa (NR concentration 180 nM, RXRa partner concentration 90 nM)
In short: as §1

[8] = system: PPARg:RXRa 270nM:90nM, anti-RXR (NR concentration 270 nM, RXRa partner concentration 90 nM)
In short: as §1

[9] = system: PPARg:RXRa 30nM:10nM, anti-RXR (NR concentration 30 nM, RXRa partner concentration 10 nM)
In short: as §1

[10] = system: PPARg:RXRa 90nM:30nM, anti-RXR (NR concentration 90 nM, RXRa partner concentration 30 nM)
In short: as §1

[11] = system: PPARg:RXRa DBDmut IVT, anti-RXR (DBD mutation: RXRa K156A/R161A, NR concentration 270 nM, RXRa partner concentration 90 nM)
In short: as §1

[12] = system: PPARg:RXRa IVT, anti-PPARg (NR concentration 270 nM, RXRa partner concentration 90 nM)
In short: as §1

[13] = system: PPARg DBDmut:RXRa IVT, anti-PPARg (DBD mutation: PPARg1 K132A/R137A, NR concentration 270 nM, RXRa partner concentration 90 nM)
In short: as §1

[14] = system: PPARg DBDmut IVT, anti-PPARg (DBD mutation: PPARg1 K132A/R137A, NR concentration 270 nM)
In short: as §1

[15] = system: PPARg homodimer (NR concentration 180 nM)
In short: as §1

[16] = system: PXR:RXRa (NR concentration 270 nM, RXRa partner concentration 90 nM)
In short: as §1

[17] = system: PXR homodimer (NR concentration 270 nM)
In short: as §1

[18] = system: RARa:RXR (NR concentration 270 nM, RXRa partner concentration 90 nM)
In short: as §1

[19] = system: RARa homodimer (NR concentration 270 nM)
In short: as §1

Sequence	PBM binding z-score [1]	PBM binding z-score [2]	PBM binding z-score [3]	PBM binding z-score [4]	PBM binding z-score [5]	PBM binding z-score [6]	PBM binding z-score [7]	PBM binding z-score [8]	PBM binding z-score [9]	PBM binding z-score [10]	PBM binding z-score [11]	PBM binding z-score [12]	PBM binding z-score [13]	PBM binding z-score [14]	PBM binding z-score [15]	PBM binding z-score [16]	PBM binding z-score [17]	PBM binding z-score [18]	PBM binding z-score [19]
ATATGTAGCTTAAGGGTCATTCAGGTTGGTTCGC	3.83	3.86	1.83	3.79	0.863	4.2	3.93	5.35	3.44	5.39	0.343	2.21	1.55	0.663	2.61	4.83	1.67	4.2	0.894
CGTCGGAGGACAGAAGGTCAGAGCTGTCCGCTTT	1.32	1.68	0.0253	1.19	-1.11	1.85	-0.101	1.07	-0.708	0.0661	0.0146	0.25	-1.84	-2.14	1.33	1.48	-0.228	1.84	0.257
TTACCAAGGTGAAAGGTCGTTGAAGCACGCCTTG	4.16	3.41	0.16	2.97	-0.616	5.82	9.24	8.52	7.08	9.79	2.63	5.39	0.668	-0.186	1.84	4.44	0.41	6.52	-0.363
CTCGAAAGGTCGGTTGAGGTGACTATACGGATAA	3.63	1.84	-0.14	1.58	0.0463	2.63	0.621	1.11	0.252	0.639	0.163	1.15	0.145	0.106	0.89	3.61	0.00293	2.11	0.415
CATACCGGGTCAGCTAGGCCAGAGTAGGGACGGC	2.5	1.78	-0.499	1.04	-0.0141	3.1	2.07	1.87	0.181	0.975	1.21	2.82	0.167	0.0787	0.359	1.05	-0.232	1.76	-0.125
AGTCAAAGGTCAGGACGAGGTAACGTAAAGCACG	7.52	5.96	0.926	4.9	1.48	6.17	8.88	7.95	4.99	7.2	3.25	5.65	0.687	0.49	4.08	4.9	0.639	5.78	2.25
TCTAGGAGGACACGAAGGTCAGAGCTTTCCAGAG	1.27	0.762	0.19	0.856	-0.833	2.05	0.882	2.09	2.49	2.5	1.91	1.99	-0.157	-1.05	0.55	1.72	0.568	1.83	-0.482
CCTACTGGGCCATTCAGAGGACATTGATCATATG	-0.067	-0.34	0.339	-0.405	-0.12	0.0535	0.784	0.44	-0.132	-0.17	4.5	3.41	0.559	-0.35	-0.295	-0.327	0.096	-0.457	-0.467
TCTGCTAGGTCAGTTGGGCAGCTAACGAGCTGCC	0.934	0.385	-0.629	0.223	0.28	1.12	0.0296	1.52	0.946	1.17	2.07	2.7	-0.163	-0.28	0.0544	-0.242	-1.29	0.253	-1.12
CGTCAAAGTTCAACTAAGTTAACGTAAAGCACGC	7.25	5.95	4.61	4.33	2.56	4.99	5.09	5.05	2.33	4	0.764	1.89	1.94	1.78	2.97	6.14	5.97	4.09	2.57
CAAACTAGGTCACAGAGGTCAACGTCCGTGCGTA	7.51	6.49	6.37	5.93	1.62	6.75	10.3	8.36	6.69	8.46	8.84	9.29	4.63	5.15	4.43	6.82	8.28	7.23	2.74
CGTCCAAGGTCAACAGGTCAGTGAAAGCGACGTG	7.08	5.58	1.56	4.45	0.945	5.84	5.65	6.07	2.82	4.88	3.88	4.5	0.0184	0.0079	5.41	4.98	1.28	5.92	1.34
GCTGCTAGGTCAGGTTGGTCAACTAACGGGTACG	1.14	0.685	-0.134	0.695	-0.424	1.46	0.577	0.833	-0.708	0.0771	3.05	2.52	-0.717	-0.77	0.891	0.217	-0.382	0.842	-0.0438
CCGACGGGGGCAAGGTTACCATAACGCACAGCCA	3.14	3.01	0.301	4.21	3.34	3.96	2.74	3.36	1.37	2.84	1.63	2.94	2.07	2.52	1.9	2.63	0.67	3.36	0.881
AGTCAAATTTCATCTAGGTAACGTAAGATATGCT	-0.224	-0.221	0.168	0.0477	0.362	0.347	1.02	0.0693	0.291	0.178	0.205	2.04	1.11	1.49	0.098	-0.111	-0.176	0.369	0.837
